# PLAP activator – activators of human placental alkaline phosphatase; activation fold at 20 µM; AID 696; actives 1.2% (n = 96,000); purified PLAP enzyme, luminescent substrate read-out; hits give high values; P05187; in the data active means activation fold above about 2
# TNAP act DEA – human TNAP activation, intermediate phosphate acceptor; activation factor at 20 µM; AID 813; 64,000 tested, under 10 active; purified TNAP, CDP-star luminescence, 100 mM DEA, 30 min; hits give high values; scale: 0 levamisole-inhibited, 1 vehicle-only enzyme;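 active means activation factor of at least 2 at 20 µM, relative to controls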
# D1 mod – D1 dopamine receptor (human) allosteric modulation; HEK293 D1, CRE-luciferase, dopamine EC30 potentiation; actives deviate in either direction; AID 641; actives 5.9% (n = 58,000); B-score at 10 µM;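 active means luminescence count or its row- and column-corrected plate score outside the 99.7% band of the plate's sample wells, on either side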
# Candida biofilm – kills Candida albicans biofilms. C. albicans biofilm + clotrimazole, Alamar Blue. inhibition, % at 6 µM. actives 0.14% (n = 85,000). AID 834;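 active means inhibition above 20%; inactive means inhibition below 20%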;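 further: preformed 24 hr biofilms exposed to compound for 48 hr; 0% = biofilm without compound and 100% = blank killed by clotrimazole plus chlorhexidine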
# hDAT+cocaine – changed human dopamine transporter uptake under cocaine IC80; AID 449768; LLC-PK1 hDAT cells, [14C]-dopamine uptake with cocaine IC80; actives deviate in either direction; actives 1.3% (n = 110,000); Q01959; B-score at 10 µM;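 active means Z score or B-score, a plate-position-corrected score, falls beyond the plate's 99.7% confidence bounds, in either direction; inactive means both scores lie inside the 99.7% bounds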;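 further: scored against the spread of the other compound wells on the same plate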
# HePTP inhibitor – human HePTP phosphatase inhibition; P35236; recombinant HePTP phosphatase activity, OD absorbance; inhibition, % at 20 µM; actives 0.64% (n = 110,000); in the data active means inhibition above about 50%;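 further: plate controls were vehicle for no effect and reference inhibitor for full effect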
# Target sequence (P35236 whole entry, looked up): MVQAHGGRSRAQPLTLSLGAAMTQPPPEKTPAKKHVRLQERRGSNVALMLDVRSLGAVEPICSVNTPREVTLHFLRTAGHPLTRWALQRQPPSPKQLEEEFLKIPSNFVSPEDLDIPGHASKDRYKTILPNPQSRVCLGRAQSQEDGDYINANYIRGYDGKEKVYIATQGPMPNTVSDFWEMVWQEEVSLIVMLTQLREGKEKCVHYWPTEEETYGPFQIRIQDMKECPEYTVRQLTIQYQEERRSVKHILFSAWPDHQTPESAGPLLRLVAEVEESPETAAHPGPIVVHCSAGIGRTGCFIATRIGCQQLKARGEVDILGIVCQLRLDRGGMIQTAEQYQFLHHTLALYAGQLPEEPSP
# D1 mod confirm – confirmation of human D1 dopamine receptor allosteric modulators; shares compounds with D1 mod; HEK293 D1 CRE-luciferase, dopamine EC30 potentiation; hits give high values; luminescence at 10 µM; actives 88% (n = 2,200);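 active means luminescence in either of two replicates above the same-plate mean plus 3 SD of the low-dose dopamine control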
# D1 no dopamine – secondary test of D1 modulators: activity without dopamine; actives 0.8% (n = 1,900); luminescence at 10 µM; shares compounds with D1 mod; AID 646; HEK293 D1 CRE-luciferase, luminescence, no dopamine; hits give high values; in the data active means luminescence above about 3900
# Isoprot counter – counter-screen for D1 modulators: isoproterenol response in HEK293 cells | HEK293 D1 CRE-luciferase, isoproterenol EC30 counter-screen; hits give high values | luminescence at 10 µM | shares compounds with D1 mod | actives 63% (n = 2,200);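 active means luminescence in either replicate above plate mean of wells with a partly effective reference agonist dose plus 3 SD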;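 further: isoproterenol raises cAMP through native beta-adrenoceptor Gs so signal bypasses D1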
# * hit, by the source's call; . = not tested or not shown. The full list was thinned out, with hits kept by preference.
SMILES,PLAP activator,TNAP act DEA,D1 mod,Candida biofilm,hDAT+cocaine,HePTP inhibitor,D1 mod confirm,D1 no dopamine,Isoprot counter
Cc1cccc(-c2cc(C(=O)O)c3ccccc3n2)c1,.,.,.,.,.,0,.,.,.
Cc1nc2sc3c(c2c(=O)o1)CCCC3,1.3,0.9,-0.15,7,-1.2,10,.,.,.
O=C(Nc1ccccc1C(=O)N1CCOCC1)c1cccc(F)c1,.,.,.,.,.,-14,.,.,.
COc1ccc(NCc2nnc(SCC(=O)Nc3cc(C)cc(C)c3)o2)cc1,1.1,0.7,-0.0057,8,-1.2,1,.,.,.
Nc1ccc(SC(F)(F)F)cc1C(=O)c1ccccc1,0.7,0.8,14*,-3,.,-5,13336*,1612,5068*
C=CCn1c(SCC(=O)N2CCOCC2)nc2sc3c(c2c1=O)CCCC3,1.6,1,3.4*,-3,3.1*,7,7424*,1576,4804*
O=C(CCCCn1c(=O)c2ccccc2n(CC(=O)NC2CCCC2)c1=O)NC1CCCC1,1.3,1,4.4*,.,0.97,5,4732,1368,2752
COc1ccc(CCNC(=O)c2cc(-c3ccccc3O)n[nH]2)cc1OC,.,1.6,4.4*,-1,-9.6*,2,8340*,1572,3492*
COc1ccccc1NC(=O)c1ccn(C(=O)c2cccc(I)c2)n1,.,.,.,.,.,5,.,.,.
O=C(Oc1ccccc1)Oc1c(Cl)cc2oc(=O)sc2c1Cl,.,.,.,.,.,2,.,.,.
CCCCSc1nc(CCC)cc(=O)[nH]1,1.2,0.8,5.3*,6,-0.13,8,15600*,1616,3616*
COC(=O)c1oc2ccc(Br)cc2c1NC(=O)CCCN1C(=O)c2ccccc2C1=O,1.1,0.9,0.47,4,-0.24,4,.,.,.
CCOC(=O)Cn1c2ccccc2c2nc3ccccc3nc21,1.3,0.9,4.8*,6,0.98,7,14192*,1640,2880
COc1cc(/C=N/NC(=O)/C(=C\C=C\c2ccccc2)NC(=O)c2ccccc2)cc(OC)c1O,.,.,.,.,.,5,.,.,.
CCOc1ccccc1NC(=O)CN(C)S(=O)(=O)c1cccc2nsnc12,.,0.9,4.7*,3,0.38,14,6432*,1328,3040
O=C(/C=C(\Nc1ccccc1)c1ccccc1)c1cccc2ccccc12,.,.,.,.,.,-1,.,.,.
Cc1csc(SCC(=O)c2c(N)n(CC(C)C)c(=O)n(C)c2=O)n1,0.8,.,.,4,0.36,.,.,.,.
COC(=O)Nc1ccc(OCc2ccccc2)cc1,1,0.9,-0.51,1,0.13,9,.,.,.
COc1ccc(C(=O)N2CCN(c3cccc(C)c3C)CC2)c(OC)c1,.,.,.,.,.,-3,.,.,.
CCOC(=O)c1nn(-c2ccc(OC)cc2)c(=O)c2c(N)scc12,1.1,0.8,5.1*,13,1.3,5,6660*,1672,2692
CCOC(=O)NC(=O)CN1C(=O)NC(C)(c2ccccc2)C1=O (stereo not drawn),1.1,0.9,4.4*,5,-0.6,16,5048,704,2512
CC(=O)c1ccc(-n2c(C)ccc2C)cc1,.,.,.,.,.,0,.,.,.
COc1ccc(-c2nc(N3CCOCC3)nc3n[nH]c(N)c23)cc1,1.1,1,5*,5,-0.3,0,12424*,.,3892*
COc1ccc(C2CC(C(F)(F)F)n3ncc(C(=O)NCc4cccnc4)c3N2)cc1OC (stereo not drawn),1.4,0.9,9.8*,5,0.53,-8,18500*,1632,7624*
N/C(=N\OC(=O)COc1ccc2ccccc2c1)c1cccc([N+](=O)[O-])c1,.,.,.,.,.,1,.,.,.
SMILES,PLAP activator,TNAP act DEA,D1 mod,Candida biofilm,hDAT+cocaine,HePTP inhibitor,D1 mod confirm,D1 no dopamine,Isoprot counter
CCOc1ccc(-c2nc(CSc3nncs3)cs2)cc1OC,1.2,1,23*,5,-0.43,1,21360*,.,8636*
N#CCc1nc2c3c4c(sc3ncn2n1)CCCC4,1.1,0.8,9.5*,2,-0.15,8,11284*,1556,3464*
N#Cc1cc2c(nc1SCC(=O)N1CCCCC1)CCCCC2,1.1,0.9,3.8*,11,0.35,4,10608*,.,3136*
CCCCn1c(CCC(=O)O)nc2c1c(=O)[nH]c(=O)n2CCC,1,.,.,.,0.71,.,.,.,.
COC(=O)c1c(C)oc2ccc(OC(=O)c3ccc(Br)cc3)cc12,.,.,.,.,.,104*,.,.,.
Nc1nc(SCC(=O)C23CC4CC(CC(C4)C2)C3)n[nH]1,2.1*,1.1,5.3*,5,-0.088,4,8548*,.,2456
CC1CCCCN1C(=O)CSc1nc(C2CC2)nc2c1cnn2-c1ccccc1 (stereo not drawn),1.4,1,4*,.,-0.27,8,7396*,1340,2820
CCCCn1c(=NC(=O)c2ccco2)c(C(=O)OCC)cc2c(=O)n3ccccc3nc21,1.1,0.9,5.6*,7,0.85,6,9240*,1496,2948
Cc1cc(C)nc(NS(=O)(=O)c2ccc(NC(=S)NC(=O)c3ccc(F)c(F)c3)cc2)n1,.,.,.,.,.,5,.,.,.
CCOC(=O)c1c(NC(=O)c2nn(CC)cc2Br)c(C#N)cn1-c1ccccc1,1,0.8,6.7*,4,1.6,0,8888*,816,3340*
Cc1noc(NS(=O)(=O)c2ccc(N/C=C/C(=O)c3ccc4c(c3)OCO4)cc2)c1C,1,0.9,8.5*,.,-0.84,5,13260*,1840,3108*
COc1cccc(-c2nnc(SCC(=O)Nc3cc(C)on3)o2)c1,0.8,1,5.7*,.,-0.3,7,6316*,1520,2832
Cn1c(=O)[nH]c(=O)c2c1nc(N1CCCCC1)n2CCCSc1nc2ccccc2s1,.,.,5.7*,-2,1.1,.,16664*,1660,7192*
COc1ccc(Br)cc1C(=O)Nc1ccc2nn(-c3ccccc3)nc2c1,.,.,.,.,.,11,.,.,.
COc1ccc(-c2cnnn2-c2ccc(N)cc2)cc1OC,.,.,11*,0,-0.0036,.,19800*,1764,5000*
Cc1ccc(NC(=O)c2c(-c3ccccc3)noc2C)cc1Cl,.,.,.,.,.,6,.,.,.
CCN(CC)C(=S)NC(=O)/C=C/c1ccc(OC)c(OC)c1,.,.,.,.,.,4,.,.,.
O=C(c1ccccc1)N(Cc1ccccc1)c1ccccn1,0.8,0.9,5.8*,4,-0.6,5,9876*,.,2572
O=C(NC(=S)Nc1ccc(-c2nc3cc(Cl)ccc3o2)cc1)c1ccc(Cl)cc1,.,.,.,.,.,-12,.,.,.

# Screening results (PubChem)
